# From PubChem BioAssay (EPA / NIEHS)
# Results filed as inconclusive are left out. The source made the active and inactive calls. How the source made its calls: active means hit-call score of the fitted dose curve at least 0.9, where 1 is the maximum; inconclusive means response in the unintended direction; inactive means score below 0.9.
# Legend:
# [1] = molecular target: guinea pig Bradykinin Receptor B2 (BK2), BDKRB2 (gene 100135486) (UniProt O70526); assay: NVS_GPCR_gBK2: NovaScreen (NVS) G Protein-Coupled Receptor Assay for guinea pig Bradykinin Receptor B2 (BK2) (AID 2283292)
# Procedure, shortened: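 Guinea pig ileum membrane preparation incubated 1 h with radioligand and test chemical; bound counts measured after filtration. Primary duplicate screening at 25 uM, then singleton concentration series with a 50 uM top dose; DMSO as baseline.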
# [2] = molecular target: human Opioid Receptor Mu (Opiate Mu), OPRM1 (gene 4988) (UniProt P35372); assay: NVS_GPCR_hOpiate_mu: NovaScreen (NVS) G Protein-Coupled Receptor Assay for human Opioid Receptor Mu (Opiate Mu) (AID 2283290);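 further: hits lower bound tracer signal versus DMSO meaning displacement of the ligand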
# Procedure, shortened: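 CHO-derived receptor protein, cell-free; radioligand displacement, filtration + scintillation counting, read at 2.5 h. DMSO = negative control/baseline. Primary: 25 uM single conc, duplicate; secondary: concentration series.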
# [3] = molecular target: guinea pig Serotonin, 5-Hydroxytryptamine Receptor 4 (5HT4), HTR4 (gene 100135548) (UniProt O70528); assay: NVS_GPCR_g5HT4: NovaScreen (NVS) G Protein-Coupled Receptor Assay for guinea pig Serotonin, 5-Hydroxytryptamine Receptor 4 (5HT4) (AID 2283294)
# Procedure, shortened: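 Compounds first screened in duplicate at 25 uM, actives followed up in concentration series. Binding measured as displacement of specific radioligand from guinea pig striatal membranes, 1 h, filter-based scintillation read-out versus DMSO baseline.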
# [4] = test system: rat Adrenergic, Alpha 1B Receptor (Adra1B), gene 24173; assay: NVS_GPCR_rAdra1B: NovaScreen (NVS) G Protein-Coupled Receptor Assay for rat Adrenergic, Alpha 1B Receptor (Adra1B) (AID 2283297)
# Procedure, shortened: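 Filter-binding radioligand competition on membranes from rat liver, read after 1 h by scintillation counting. Single-concentration duplicate screen at 25 uM, followed by concentration-response on actives, normalised to DMSO.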
# [5] = molecular target: rat Serotonin, 5-Hydroxytryptamine Receptor (5HT), Non-Selective Binding, Htr1a (gene 24473) (UniProt P19327); assay: NVS_GPCR_r5HT_NonSelective: NovaScreen (NVS) G Protein-Coupled Receptor Assay for rat Serotonin, 5-Hydroxytryptamine Receptor (5HT), Non-Selective Binding (AID 2283295)
# Procedure, shortened: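 Rat cortex membrane preparation incubated 1 h with radioligand and test chemical; bound radioactivity counted after filtration. Screening began in duplicate at 25 uM with concentration-series follow-up; fitting relative to DMSO.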
# [6] = molecular target: rat Adrenergic, Alpha 1, Non-selective Receptor (Adra1), Adra1a (gene 29412) (UniProt P43140); assay: NVS_GPCR_rAdra1_NonSelective: NovaScreen (NVS) G Protein-Coupled Receptor Assay for rat Adrenergic, Alpha 1, Non-selective Receptor (Adra1) (AID 2283289)
# Procedure, shortened: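 Chemicals first screened in duplicate at 25 uM, then actives tested in concentration series up to 50 uM. Binding measured as displacement of radioligand from rat forebrain membrane receptors, 1 h, filtration with scintillation readout; DMSO baseline.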
# [7] = molecular target: rat Adrenergic Receptor, Alpha 2 (Adra2), Non-selective Binding, Adra2a (gene 25083) (UniProt P22909); assay: NVS_GPCR_rAdra2_NonSelective: NovaScreen (NVS) G Protein-Coupled Receptor Assay for rat Adrenergic Receptor, Alpha 2 (Adra2), Non-selective Binding (AID 2283299)
# Procedure, shortened: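 Filter-based scintillation counting of radioligand binding to rat cortical membrane receptors, measured 1.25 hours post-dosing; loss of signal versus DMSO indicates displacement. Initial single-concentration duplicate at 25 uM, then concentration series.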
# [8] = molecular target: rat Adrenergic Receptor, Beta (Adrb), Non-selective Binding, Adrb1 (gene 24925) (UniProt P18090); assay: NVS_GPCR_rAdrb_NonSelective: NovaScreen (NVS) G Protein-Coupled Receptor Assay for rat Adrenergic Receptor, Beta (Adrb), Non-selective Binding (AID 2283298)
# Procedure, shortened: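 Rat cortical membranes incubated 1 h with beta-adrenergic radioligand and test chemical; bound ligand measured by filtration and scintillation counting. Screen at 25 uM duplicate, then concentration series with 50 uM maximum; loss of signal versus DMSO.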
# [9] = molecular target: mouse Cholecystokinin, CCK2 Receptor (CCKB), Cckbr (gene 12426) (UniProt P56481); assay: NVS_GPCR_mCKKBCentral: NovaScreen (NVS) G Protein-Coupled Receptor Assay for mouse Cholecystokinin, CCK2 Receptor (CCKB) (AID 2283293)
# Procedure, shortened: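 Mouse forebrain membrane preparation incubated 2 h with chemical and radioligand; bound radioactivity counted after filtration. Single-concentration duplicate screen at 25 uM, then concentration series to 50 uM max for hits, DMSO as baseline.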
# Chain of guinea pig Serotonin, 5-Hydroxytryptamine Receptor 4 (5HT4), HTR4 (gene 100135548) (O70528 whole entry, looked up): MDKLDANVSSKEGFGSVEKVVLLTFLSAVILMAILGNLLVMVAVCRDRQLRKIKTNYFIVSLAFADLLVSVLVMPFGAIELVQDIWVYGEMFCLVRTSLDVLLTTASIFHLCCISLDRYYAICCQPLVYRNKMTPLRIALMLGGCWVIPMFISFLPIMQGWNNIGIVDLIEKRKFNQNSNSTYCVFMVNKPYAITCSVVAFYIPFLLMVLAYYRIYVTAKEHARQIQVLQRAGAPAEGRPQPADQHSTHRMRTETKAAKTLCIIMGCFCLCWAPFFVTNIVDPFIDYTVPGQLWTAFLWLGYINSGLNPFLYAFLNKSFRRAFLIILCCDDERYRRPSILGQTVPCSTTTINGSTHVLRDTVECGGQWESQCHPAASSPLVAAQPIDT
# Chain of human Opioid Receptor Mu (Opiate Mu), OPRM1 (gene 4988) (P35372 whole entry, looked up): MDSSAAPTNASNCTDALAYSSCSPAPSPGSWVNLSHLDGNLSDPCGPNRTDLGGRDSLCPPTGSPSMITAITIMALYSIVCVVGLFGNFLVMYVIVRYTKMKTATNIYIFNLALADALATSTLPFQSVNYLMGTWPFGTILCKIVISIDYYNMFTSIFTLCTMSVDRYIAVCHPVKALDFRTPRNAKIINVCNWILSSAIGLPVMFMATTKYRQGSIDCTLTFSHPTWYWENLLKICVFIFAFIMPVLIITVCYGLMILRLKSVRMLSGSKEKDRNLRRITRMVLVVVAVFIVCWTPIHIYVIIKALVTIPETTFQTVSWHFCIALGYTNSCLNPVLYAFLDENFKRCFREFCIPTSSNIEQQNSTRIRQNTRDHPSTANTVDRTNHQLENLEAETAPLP
# Chain of rat Serotonin, 5-Hydroxytryptamine Receptor (5HT), Non-Selective Binding, Htr1a (gene 24473) (P19327 whole entry, looked up): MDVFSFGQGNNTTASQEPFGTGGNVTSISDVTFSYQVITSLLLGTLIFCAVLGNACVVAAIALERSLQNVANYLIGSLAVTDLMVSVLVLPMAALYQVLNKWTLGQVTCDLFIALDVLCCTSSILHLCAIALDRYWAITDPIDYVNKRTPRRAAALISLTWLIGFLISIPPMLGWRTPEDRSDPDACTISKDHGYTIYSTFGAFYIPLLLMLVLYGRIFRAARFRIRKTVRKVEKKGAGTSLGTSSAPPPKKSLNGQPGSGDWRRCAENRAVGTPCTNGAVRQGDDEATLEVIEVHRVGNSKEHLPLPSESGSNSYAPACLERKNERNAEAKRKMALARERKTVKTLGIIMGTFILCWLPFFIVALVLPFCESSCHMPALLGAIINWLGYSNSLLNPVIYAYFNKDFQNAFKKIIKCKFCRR
# Chain of mouse Cholecystokinin, CCK2 Receptor (CCKB), Cckbr (gene 12426) (P56481 whole entry, looked up): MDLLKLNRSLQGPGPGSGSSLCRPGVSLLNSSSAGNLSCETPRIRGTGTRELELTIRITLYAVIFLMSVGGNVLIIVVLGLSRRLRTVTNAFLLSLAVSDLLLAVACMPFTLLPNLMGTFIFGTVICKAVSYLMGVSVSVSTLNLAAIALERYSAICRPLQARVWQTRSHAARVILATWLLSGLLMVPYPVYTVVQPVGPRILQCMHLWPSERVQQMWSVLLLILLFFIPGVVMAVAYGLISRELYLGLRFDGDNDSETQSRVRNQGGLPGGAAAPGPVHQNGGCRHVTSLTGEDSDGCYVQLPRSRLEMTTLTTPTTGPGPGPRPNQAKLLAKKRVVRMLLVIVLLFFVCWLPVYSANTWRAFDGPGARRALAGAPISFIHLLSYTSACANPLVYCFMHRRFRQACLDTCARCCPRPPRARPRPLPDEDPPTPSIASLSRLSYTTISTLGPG
# Chain of guinea pig Bradykinin Receptor B2 (BK2), BDKRB2 (gene 100135486) (O70526 whole entry, looked up): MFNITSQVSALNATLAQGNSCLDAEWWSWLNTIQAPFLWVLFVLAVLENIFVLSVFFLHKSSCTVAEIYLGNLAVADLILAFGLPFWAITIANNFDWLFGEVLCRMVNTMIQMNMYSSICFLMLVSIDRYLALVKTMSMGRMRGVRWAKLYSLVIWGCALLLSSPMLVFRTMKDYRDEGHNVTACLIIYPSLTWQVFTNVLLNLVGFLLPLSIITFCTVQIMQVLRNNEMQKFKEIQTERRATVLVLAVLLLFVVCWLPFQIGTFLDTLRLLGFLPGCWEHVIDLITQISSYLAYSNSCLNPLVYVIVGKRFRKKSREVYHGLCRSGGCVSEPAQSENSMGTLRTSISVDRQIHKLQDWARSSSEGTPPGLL
# Chain of rat Adrenergic Receptor, Beta (Adrb), Non-selective Binding, Adrb1 (gene 24925) (P18090 whole entry, looked up): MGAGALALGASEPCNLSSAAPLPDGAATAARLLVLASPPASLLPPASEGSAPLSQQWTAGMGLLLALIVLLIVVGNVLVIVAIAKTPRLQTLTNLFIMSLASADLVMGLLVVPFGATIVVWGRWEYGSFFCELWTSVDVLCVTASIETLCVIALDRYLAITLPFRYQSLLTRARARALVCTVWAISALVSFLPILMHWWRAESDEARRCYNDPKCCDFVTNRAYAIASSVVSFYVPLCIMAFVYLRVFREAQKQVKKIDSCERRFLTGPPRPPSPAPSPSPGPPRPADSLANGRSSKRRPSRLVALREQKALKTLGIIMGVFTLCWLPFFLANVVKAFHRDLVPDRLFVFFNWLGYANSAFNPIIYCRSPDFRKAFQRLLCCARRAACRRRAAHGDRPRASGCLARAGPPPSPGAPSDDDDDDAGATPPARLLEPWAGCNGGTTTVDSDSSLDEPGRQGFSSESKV
# Chain of rat Adrenergic Receptor, Alpha 2 (Adra2), Non-selective Binding, Adra2a (gene 25083) (P22909 whole entry, looked up): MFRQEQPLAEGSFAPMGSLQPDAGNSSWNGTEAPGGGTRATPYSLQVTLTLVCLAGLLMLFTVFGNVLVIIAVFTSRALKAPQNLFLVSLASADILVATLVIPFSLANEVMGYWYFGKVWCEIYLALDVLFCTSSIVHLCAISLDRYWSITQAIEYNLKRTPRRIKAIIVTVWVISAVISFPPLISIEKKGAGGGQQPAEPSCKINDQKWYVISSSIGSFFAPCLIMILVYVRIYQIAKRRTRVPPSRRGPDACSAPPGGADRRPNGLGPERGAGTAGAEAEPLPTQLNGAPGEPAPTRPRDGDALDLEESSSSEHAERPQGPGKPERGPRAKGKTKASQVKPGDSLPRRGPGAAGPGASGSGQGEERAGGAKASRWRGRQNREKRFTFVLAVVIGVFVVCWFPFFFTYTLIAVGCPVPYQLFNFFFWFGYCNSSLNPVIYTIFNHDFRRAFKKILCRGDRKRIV
# Chain of rat Adrenergic, Alpha 1, Non-selective Receptor (Adra1), Adra1a (gene 29412) (P43140 whole entry, looked up): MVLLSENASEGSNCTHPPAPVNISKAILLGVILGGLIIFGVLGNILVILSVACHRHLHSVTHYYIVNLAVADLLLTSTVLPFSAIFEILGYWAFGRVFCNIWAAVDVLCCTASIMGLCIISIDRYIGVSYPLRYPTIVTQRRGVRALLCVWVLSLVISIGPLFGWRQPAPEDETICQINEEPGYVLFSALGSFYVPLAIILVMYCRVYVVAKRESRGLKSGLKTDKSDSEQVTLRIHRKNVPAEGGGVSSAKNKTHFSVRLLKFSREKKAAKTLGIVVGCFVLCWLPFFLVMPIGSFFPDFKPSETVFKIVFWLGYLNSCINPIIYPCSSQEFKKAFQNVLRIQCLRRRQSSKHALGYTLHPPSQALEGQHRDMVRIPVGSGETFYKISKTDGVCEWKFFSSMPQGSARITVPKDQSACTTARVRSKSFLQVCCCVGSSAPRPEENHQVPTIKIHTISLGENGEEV
smiles,measurement,setting,value
COc1cc(C=O)ccc1O,outcome,[1],inactive
Oc1ccc2ccccc2c1N=Nc1ccccc1,AC50,[2],37.4 µM (active)
COc1cc(S(=O)(=O)O)c(C)cc1N=Nc1c(O)ccc2cc(S(=O)(=O)O)ccc12,AC50,[3],41.9 µM (active)
same,outcome,[4],inactive
CCc1c(C(=O)NN2CCCCC2)nn(-c2ccc(Cl)cc2Cl)c1-c1ccc(Br)cc1,outcome,[2],inactive
same,outcome,[3],inactive
same,AC50,[5],12 µM (active)
CCCCC(CC)COC(=O)CC(C(=O)OCC(CC)CCCC)S(=O)(=O)O (stereo not drawn),AC50,[6],17 µM (active)
same,AC50,[2],14.8 µM (active)
same,AC50,[3],36 µM (active)
same,AC50,[5],25 µM (active)
same,AC50,[4],29.2 µM (active)
same,AC50,[7],32.9 µM (active)
CNCc1cc(F)ccc1Oc1ccc(Cl)c(Cl)c1,AC50,[8],12.2 µM (active)
COc1ccc(S(=O)(=O)N2C(=O)[C@@](c3ccccc3OC)(N3C[C@H](O)C[C@H]3C(=O)N(C)C)c3cc(Cl)ccc32)c(OC)c1,AC50,[9],25 µM (active)
NCCO,outcome,[1],inactive
CC(C)c1ccc(C(=O)N=C(N)N)cc1S(C)(=O)=O,outcome,[8],inactive
CCCCc1ccc2c(n1)[C@@H](c1ccc(OC)cc1C[C@H](C)C(=O)O)[C@H](C(=O)O)[C@H]2c1ccc2c(c1)OCO2,AC50,[9],20 µM (active)
